SENP6 inh – blocks the human protease SENP6; Q9GZR1; Recombinant SENP6 catalytic domain, aminoluciferin luminescence; inhibition, % at 10 µM; 1.8% of 330,000 active; AID 2599;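 active = inhibition above about 50% at the single tested dose, limit read from the data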;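 note: plate controls were DMSO wells with enzyme for no effect and DMSO wells lacking enzyme for full effect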
SENP8 block-1 – blocks human SENP8 cleavage of Nedd8 substrate | 0.64% of 360,000 active | inhibition, % at 20 µM | Q96LD8 | recombinant SENP8, Nedd8 substrate fluorescence; in the data active = inhibition mostly above about 40%, no sharp cut-off; inactive = mostly below about 27%
HSP90 refold inh – inhibitors of HSP90 luciferase refolding in rabbit reticulocyte lysate | luciferase refolding luminescence, 3 h | inhibition, % at 5.6 µM | 0.91% of 290,000 active | AID 1789;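 active = inhibition above the screen-wide mean plus 3 SD, computed separately per campaign, cut at about 16% in these data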;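 note: 0% = DMSO wells and 100% = 60 µM geldanamycin wells; inhibitors lower the luminescence because luciferase stays unfolded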
SENP8 block-2 – blocks the human protease SENP8 | Q96LD8 | purified SENP8, Z-RLRGG-aminoluciferin cleavage, luminescence | inhibition, % at 10 µM | 1.2% of 330,000 active | AID 2540; in the data active = inhibition above about 50%
LGR2 inh – inhibitors of bursicon-induced Drosophila LGR2 receptor cAMP signaling | 0.35% of 380,000 active | HEK293 LGR2, CRE-luciferase, bursicon-stimulated, 4 h | inhibition, % at 9.99 µM | AID 720647;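 active = drop in luminescence signal, shown as inhibition above about 50% in the replicate tests, limit read from the data, passing the limit was not always enough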;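 note: agonist challenge used bursicon conditioned medium at about half maximal strength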
SENP7 block – blocks the human protease SENP7; Q9BQF6; recombinant SENP7, Z-RLRGG-aminoluciferin luminescence, 40 min; inhibition, % at 5 µM; 1.5% of 330,000 active;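 active = inhibition above about 50% at the single test dose, limit read from the data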;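 note: plate controls were DMSO with enzyme for no effect and no enzyme buffer wells for full effect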
Target sequence (Q9BQF6 706-1050 limits assumed): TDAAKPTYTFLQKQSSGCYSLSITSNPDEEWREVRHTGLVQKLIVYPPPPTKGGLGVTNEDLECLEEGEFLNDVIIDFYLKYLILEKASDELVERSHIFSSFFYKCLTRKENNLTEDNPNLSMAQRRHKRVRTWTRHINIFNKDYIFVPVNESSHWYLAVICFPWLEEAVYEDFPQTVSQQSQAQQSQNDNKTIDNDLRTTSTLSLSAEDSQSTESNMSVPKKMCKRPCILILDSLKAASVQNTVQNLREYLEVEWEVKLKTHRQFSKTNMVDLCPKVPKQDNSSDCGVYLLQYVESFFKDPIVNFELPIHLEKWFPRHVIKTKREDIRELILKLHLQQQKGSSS
SENP8 confirm – human SENP8 inhibition, confirmed; shares compounds with SENP7 block; Recombinant SENP8, Z-RLRGG-aminoluciferin luminescence, 60 min; inhibition, % at 12.5 µM; 40% of 6,200 active; AID 488912;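 active = mean inhibition across replicates above about 50%, limit read from the data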
SENP6 confirm – confirmation of human SENP6 protease inhibitors. inhibition, % at 12.5 µM. recombinant SENP6, Z-RLRGG-aminoluciferin luminescence. 58% of 6,200 active. shares compounds with SENP7 block. AID 488915
SENP7 confirm – confirmation of human SENP7 protease inhibitors | shares compounds with SENP7 block | recombinant SENP7, Z-RLRGG-aminoluciferin luminescence, 40 min | inhibition, % at 12.5 µM | 69% of 6,200 active
Casp3 select – caspase-3 inhibition (SENP selectivity assay). shares compounds with SENP7 block. purified caspase-3, Z-DEVD-aminoluciferin luminescence, 60 min. inhibition, % at 12.5 µM. 60% of 6,200 active;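 active = mean inhibition above about 50%, limit read from the data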;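 note: plate controls were enzyme with DMSO for no effect and wells without caspase-3 for full effect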
Target sequence (P42574 28-227 limits assumed): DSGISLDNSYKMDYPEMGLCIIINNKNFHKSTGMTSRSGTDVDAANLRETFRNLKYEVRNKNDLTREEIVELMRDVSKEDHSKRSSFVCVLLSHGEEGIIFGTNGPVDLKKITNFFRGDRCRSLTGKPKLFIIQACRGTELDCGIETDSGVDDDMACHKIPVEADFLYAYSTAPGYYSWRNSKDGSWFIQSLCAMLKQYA
SENP luc ctr – counter-screen for SENP inhibitors: luminescence interference; shares compounds with SENP7 block; Pre-incubated SENP8/Z-RLRGG-aminoluciferin, luciferase luminescence interference; inhibition, % at 12.5 µM; 39% of 6,200 active;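 active = mean inhibition above about 50% when retested at one dose, limit read from the data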;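 note: plate controls were DMSO wells with completed reaction for no effect and substrate without enzyme for full effect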
* marks the source's active call; other numbers are inactive results; · = no result given. The list is not random: actives were taken first. Their share in the collection is about 2.3%.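 Rule for the calls, unless noted: active = mean inhibition above about 50% in the one-dose retest (limit read from the data); inactive = the rest.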

SMILES	SENP6 inh	SENP8 block-1	HSP90 refold inh	SENP8 block-2	LGR2 inh	SENP7 block	SENP8 confirm	SENP6 confirm	SENP7 confirm	Casp3 select	SENP luc ctr
O=C(CCCc1ccccc1)NC1CC1	12	21	1	2	11	6	·	·	·	·	·
O=C(Nc1ccc(OCc2ccccc2)cc1)c1cccnc1	3	4	-1	2	·	32	·	·	·	·	·
Clc1ccc(-n2nnc(-c3nccs3)n2)cc1Cl	82*	8	6	72*	-55	82*	24	44	60*	68*	-5
CCC(=O)Oc1ccc(NC(=O)c2ccco2)cc1	-27	11	1	-17	-3	6	·	·	·	·	·
C[C@H]1CN([C@@H](C)CO)C(=O)c2cccc(N(C)C)c2O[C@H]1CN(C)C(=O)Nc1ccccc1	·	·	·	·	-8	·	·	·	·	·	·
Cc1ccsc1/C=N/n1cnc2sc(C)c(C)c2c1=O	70*	21	-5	43	·	46	23	20	22	29	8
CC(C)NC(=O)N(C)C[C@H]1Oc2c(NC(=O)C3CCCCC3)cccc2C(=O)N([C@@H](C)CO)C[C@@H]1C	·	·	·	·	-18	·	·	·	·	·	·
Cc1ccnc(NC(=O)CCC(=O)c2cccs2)c1	87*	-31	·	75*	89*	56*	92*	91*	99*	95*	91*
C=CCNC(=O)c1ccc(NC(=O)C2=CSCCO2)cc1	73*	4	17*	69*	·	77*	74*	72*	93*	90*	73*
Cc1cc(C(=O)O/N=C(\N)c2ccncc2)ccc1[N+](=O)[O-]	37	23	4	18	-35	57*	8	6	38	43	26
COc1ccc(S(=O)(=O)Nc2ccc3c(c2)C(=O)N([C@H](C)CO)C[C@H](C)[C@@H](CN(C)C(=O)c2ccccc2)OCCCC[C@H](C)O3)cc1	·	·	·	·	-5	·	·	·	·	·	·
O=C1Nc2ccccc2S/C1=C/c1cccs1	-14	-2	-8	-24	·	-9	·	·	·	·	·
CCC(=O)Nc1ccc2c(c1)C(=O)N(C)[C@H]1CC[C@H](CC(=O)N3CCc4ccccc4C3)O[C@H]1CO2	·	·	·	·	12	·	·	·	·	·	·
C[C@H](CO)N1C[C@H](C)[C@H](CN(C)S(=O)(=O)c2cccs2)Oc2c(NC(=O)Nc3cccc4ccccc34)cccc2C1=O	·	·	·	·	-11	·	·	·	·	·	·
CC(=O)Nc1ccc(-c2cc(N)n(-c3ccccc3)n2)cc1	55*	-67	7	38	-69	58*	45	44	78*	80*	62*
O=C(Nc1ccc2oc(-c3ccccc3Cl)nc2c1)c1ncn[nH]1	52*	-257	-1	35	-44	24	24	20	28	26	0
C[C@H]1CN([C@@H](C)CO)C(=O)c2cc(N(C)C)ccc2O[C@H]1CN(C)S(=O)(=O)c1ccccc1	·	·	·	·	2	·	·	·	·	·	·
Cc1ccc(Nc2nc3nonc3[nH]c2=O)cc1Cl	80*	-12	2	50*	37	9	68*	64*	75*	34	70*
Cc1ccc(S(=O)(=O)Nc2ccc3c(c2)C(=O)N([C@@H](C)CO)C[C@@H](C)[C@H](CN(C)C(=O)Nc2ccccc2)O3)cc1	·	·	·	·	1	·	·	·	·	·	·
Cc1ccc(C(=O)Nc2ncc(Cc3ccccc3)s2)o1	71*	-10	12	51*	·	63*	6	68*	92*	62*	56*
Cc1ccccc1NC(=O)c1cccc(C(F)(F)F)c1	-26	-3	-3	-15	5	-4	·	·	·	·	·
NCCNC(=O)c1c(NC(=O)c2ccccc2)sc2c1CCCC2	0	-149	12	-4	-43	4	·	·	·	·	·
NS(=O)(=O)c1ccc(N/N=C/c2ccccc2C(=O)O)c([N+](=O)[O-])c1	-5	23	0	4	11	16	·	·	·	·	·
Cc1ccc(-c2nnc(-c3ccccc3)o2)cc1	92*	-8	6	82*	·	93*	-7	80*	96*	86*	54*
N#Cc1ccsc1NC(=O)CSc1nncs1	95*	-4	·	95*	-12	97*	97*	97*	102*	98*	84*
SMILES	SENP6 inh	SENP8 block-1	HSP90 refold inh	SENP8 block-2	LGR2 inh	SENP7 block	SENP8 confirm	SENP6 confirm	SENP7 confirm	Casp3 select	SENP luc ctr
Cc1ccccc1/C=N/Nc1nc2ccccc2[nH]1	-7	-106	5	-17	-59	-9	·	·	·	·	·
COc1ccc(CN(C)C[C@@H]2Oc3c(NS(=O)(=O)c4cccs4)cccc3C(=O)N([C@@H](C)CO)C[C@@H]2C)cc1	·	·	·	·	12	·	·	·	·	·	·
CCC(=O)N1[C@@H]2CN(C(=O)Nc3cccc(Cl)c3)c3ccccc3[C@@H]2[C@@H]1CO	·	·	·	·	-6	·	·	·	·	·	·
CCCOc1ccc(-c2nnc(-c3ccco3)o2)cc1	-8	-193	9	78*	·	87*	4	45	59*	46	15
O=C(COC(=O)c1cccs1)c1ccc2ccccc2c1	41	0	0	63*	·	78*	-19	64*	89*	44	54*
O=C1OC(/C(=C\Nc2ccc(F)cc2F)[N+](=O)[O-])c2ccccc21 (stereo not drawn)	-20	14	1	-4	-2	-9	·	·	·	·	·
O=c1[nH]nc(-c2ccccc2)cc1-c1ccccc1	-9	-130	·	1	-13	-1	·	·	·	·	·
c1ccc(N=Nc2ccc3cccccc2-3)cc1	54*	24	·	45	-118	68*	56*	68*	86*	34	49
Cn1c(NNC(=O)c2ccccc2F)cc(=O)n(C)c1=O	-2	23	-1	-7	5	-2	·	·	·	·	·
O=c1c2cc(-c3ccccc3)sc2nc2n1CCC2	75*	·	3	69*	·	72*	19	69*	92*	31	-4
Cc1nc(SCC(N)=O)[nH]c(=O)c1Cc1ccc(OC(C)C)cc1	64*	13	5	-5	·	0	12	6	12	7	2
CCOc1ccc(C(=O)Nc2ccccc2-c2ccccc2)cc1Cl	-4	6	2	7	3	6	·	·	·	·	·
CCn1c2c(c3cc(C(=O)O)ccc31)CCCC2=O	-13	-451	2	4	·	10	·	·	·	·	·
CC(=O)Nc1ccc(/C=C2\CCc3ccccc3C2=O)cc1	56*	10	7	34	-49	44	40	46	34	20	18
